# Experimental data as given in ChEMBL document CHEMBL1157539, “Thousands of chemical starting points for antimalarial lead identification” (Nature, 2010).
# Tested on: Plasmodium falciparum
# Assay: GSK_TCMDC: Inhibition of Plasmodium falciparum 3D7 in whole red blood cells, using parasite LDH activity as an index of growth. Test compounds present at 2uM
# Assay type: functional
row,SMILES,Inhibition
1,Cc1ccc(Nc2nc(C)cc(Nc3cccc(C#N)c3)n2)cc1,100%
2,Cn1nccc1C(=O)NCCNCc1cccc(-c2ccc(-c3nc4cc(C(F)(F)F)ccc4[nH]3)s2)c1.O=C(O)C(F)(F)F,100%
3,O=C(Nc1ccc(-c2nc3ccccc3[nH]2)cc1)C1CCN(Cc2cccc(F)c2F)CC1,97%
4,Cc1ccccc1C1CCN(C2CCC(NC(=O)c3cc(-c4ccccc4)oc3C)CC2)CC1 (stereo unspecified),100%

# Tested on: Plasmodium falciparum
# Assay: GSK_TCMDC: Inhibition of Plasmodium falciparum Dd2 in whole red blood cells, using parasite LDH activity as an index of growth. Test compounds present at 2uM
# Assay type: functional
row,SMILES,Inhibition
1,O=C(NCc1ccco1)c1ccc(S(=O)(=O)c2ccc(Cl)cc2)cc1,95%
2,CCCc1cc(Cc2cnc(N)nc2N)cc(CCC)c1OCCCCC(=O)OCC,0%
3,Cc1c(Cc2ccccc2)c(=O)oc2c(C)c3c(cc12)CN(CC(C)c1ccccc1)CO3 (stereo unspecified),98%
4,COc1ccc(NC(=O)NC2CCN(CCCOc3cc(C)nc4ccccc34)CC2)cc1OC,9%
5,COc1ccc(-c2ccc(NC(=O)c3cccc(C#N)c3)cc2)cc1CN1CCCN(C)CC1.O=C(O)C(F)(F)F,70%
6,CC(C)CCNCc1ccc(OCc2ccccc2COc2ccc(CNCCC(C)C)cc2I)c(I)c1.Cl,78%
7,Cc1cc(C(F)(F)F)nn1-c1ccc(NC(=O)c2ccco2)cc1,93%
8,O=C(NC1CCN(Cc2ccccc2)CC1)c1ccc(-c2nc3cc(Cl)c(Cl)cc3[nH]2)c(F)c1,83%
9,O=C(O)C(F)(F)F.Oc1ccc(CN2CCC(NCc3cccc4ccccc34)CC2)cc1,8%
10,CCc1c(CCNCCc2cccc(CCNCCc3ccc(OC)c(OC)c3CC)c2)ccc(OC)c1OC.Cl,67%
11,O=C(/C=C/c1ccc(Cl)c(Cl)c1)NCCCCCCN1CCN(C(=O)Nc2cc(Cl)nc(Cl)c2)CC1,0%
12,O=C(Nc1ccc(OC2CCN(Cc3ccccc3)CC2)c(Cl)c1)c1ccsc1.O=C(O)C(F)(F)F,92%
13,O=C(/C=C/c1ccc(Cl)c(Cl)c1)NCCCCCCN1CCCN(C(=O)Nc2ccc(C(F)(F)F)cc2)CC1,25%
14,Cc1cc(C(=O)Nc2ccc3c(c2)CCN3C2CCN(Cc3cccc(F)c3F)C2)no1 (stereo unspecified),94%
15,O=C(Nc1ccc(F)c(Cl)c1)NC1CCN(c2ccnc3cc(Cl)ccc23)C1.O=C(O)C(F)(F)F (stereo unspecified),74%
16,FC(F)(F)c1ccc2[nH]c(-c3cccc(-c4cccc(CNCCc5ccncc5)c4)c3)nc2c1.O=C(O)C(F)(F)F,97%

row,SMILES,Inhibition
1,COc1cc2nc(N3CCC(CNC(=O)c4cc5ccccc5s4)CC3)nc(N)c2cc1OC,100%
2,Nc1cccc(CNCc2ccc(-c3ccc(-c4nc5cc(F)ccc5[nH]4)s3)cc2)c1.O=C(O)C(F)(F)F,93%
3,COc1ccc(-c2cncc(-c3ccc(OC)c(OC)c3)n2)cc1OC.Cl,90%
4,Cc1cc(N2CCOCC2)nc2ccc(NC(=O)c3cccc([N+](=O)[O-])c3)cc12,37%
5,COc1ccc2nccc([C@@H](O)CN3CCC(NCC(O)Cc4ccccc4)CC3)c2c1.O=C(O)C(=O)O (stereo partly specified),6%
6,CC(C)[C@H](NC(=O)c1ccc(O)c(-c2ccc(Cl)c(Cl)c2)c1)C(=O)NC1CCCCCC1,99%
7,Cl.NCc1ccc(-c2ccc3c(N)nccc3c2)cc1,92%
8,O=C(N[C@H]1CCN(Cc2ccc(OCCCN3CCCCC3)cc2)C1)c1ccc2ccccc2c1,32%
9,CCn1c(-c2nonc2N)nc2c(-c3cccc(NC(=O)Nc4cccc(C#N)c4)c3)ncc(OCCCN)c21.O=C(O)C(F)(F)F,80%
10,Cc1ccc(NC(=O)c2ccc(CN3CCCN(CCC(C)C)CC3)cc2)cc1F.O=C(O)C(F)(F)F,31%
11,O=C(O)C(F)(F)F.c1ccc(CCNCc2ccc(-c3ccc(CNC4CCN(Cc5ccccc5)CC4)cc3)nc2)cc1,99%
12,COc1ccc2nccc([C@@H](O)CN3CCC(NC(=O)Cc4cccc5c(Br)cccc45)CC3)c2c1,34%
13,CN(CCO)Cc1cccc(-c2ccc(NC(=O)c3cccc(C#N)c3)cc2)c1.O=C(O)C(F)(F)F,57%
14,CCCNCc1ccc(-c2ccc(CN(CCOC)C(=O)CCC(=O)c3ccc(OC)c(F)c3)cc2)nc1.O=C(O)C(F)(F)F,47%
15,O=C(/C=C/c1ccc(Cl)c(Cl)c1)NCCCCCN1CCC(NC(=O)Nc2ccc(F)c(Cl)c2)CC1,11%
16,CN1CCN(CCCN(Cc2cccc(-c3ccc(CNC4CCCC4)cc3)c2)C(=O)CCC2CCCC2)CC1.O=C(O)C(F)(F)F,84%
